This is a sample that favours compounds with a hit; in the whole collection about 7.9% have one here.
HT1080-NT tox = kills 2HG-producing HT-1080-NT fibrosarcoma cells | AID 686970 | HT-1080-NT fibrosarcoma viability, CellTiter-Glo ATP luminescence, 48 h | 360,000 compounds, 1.6% hits | Potency, µM (highest dose often 46.1 µM), without a hit: at the highest dose activity, negative = less viability, usual class: cytotoxic;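 note: NT is the 2HG producing partner of a matched IDH1 knockdown line; 0% = DMSO-treated cells and -100% = media-only wells without cells; nearly all actives have a fitted effect of over 55% in size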
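Luminescent CellTiter-Glo readout after 48 hours of compound exposure at 37 degrees C defined viability of HT-1080-NT cells. Activity was normalized to DMSO wells and cell-free media wells; concentration-response curves were fitted and assigned curve classes.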
KB-3-1 tox = kills parental KB-3-1 adenocarcinoma cells | KB-3-1 viability, CellTiter-Glo ATP luminescence, 72 h | Potency, µM (top dose mostly 46.1 µM), usual class: cytotoxic | 400,000 compounds, 1.4% hits; note: % is set by controls: 0 for no effect and ±100 for the full control effect; nearly all actives have a fitted effect of over 60% in size
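Multi-concentration cytotoxicity screen in KB-3-1 cells grown in DMEM lacking phenol red with 10% FBS. After 72 h at 37 °C with compound, ATP-dependent luminescence was recorded.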
KB-V1 MDR tox = KB-V1 MDR subline cytotoxicity. Potency, µM (doses to about 46.1 µM), usual class: cytotoxic. 400,000 compounds, 3.4% hits. KB-V1 MDR cells viability, CellTiter-Glo, 72 h. AID 1347076; note: % is set by controls: 0 for no effect and ±100 for the full control effect; nearly all actives have a fitted effect of over 60% in size
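In this primary screen, KB-V1 cells overexpressing P-gp are incubated with library compounds (lowest to highest concentration) for 72 h at 37 degrees C before a luminescent ATP viability read.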
SW480 rereplic = induces DNA re-replication in SW480 colon adenocarcinoma cells; Potency, µM (top dose mostly 46.1 µM), for the others: top-dose re-replication activation, usual class: activators; 340,000 compounds, 1.8% hits; SW480 DNA re-replication, Hoechst DNA content imaging, 48 h; AID 624297; note: % of control where 0% means no effect; nearly all actives have a fitted effect of over 55% in size
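Image-based read-out: total Hoechst fluorescence of nuclei (405 nm excitation, 500-530 nm emission), with hits raising the fraction of high-intensity nuclei. SW480 colon cells incubated 48 hr with compounds at 37 C.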
MCF10A rereplic = inducers of DNA re-replication in MCF 10A breast cells; MCF 10A DNA re-replication, Hoechst nuclear intensity, 48 h; Potency, µM (titrated, usually from 46.1 µM), for the others: at the highest dose activity, positive = re-replication, most hits filed as activators; 350,000 compounds, 2.9% hits; note: % of control where 0% means no effect; nearly all actives have a fitted effect of over 50% in size
HT1080 IDH1KD tx = kills HT-1080 cells with IDH1 knockdown; HT-1080 IDH1 knockdown viability, ATP luminescence, 48 h; Potency, µM (highest dose often 46.1 µM), for the others: at the top dose activity, negative = toxicity, hits mostly cytotoxic; 360,000 compounds, 2% hits;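 note: 0% = DMSO wells and -100% = cell-free medium wells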
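Cytotoxicity counter-line: IDH1KD HT-1080, 48 h, CellTiter-Glo. Curves classed by r2, magnitude and activity.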
The depositor's hits bear a star; [ ] = another dose, or the depositor's remark. Calls come from the whole dose curve; as a rule, active = well fitted curve in the direction sought with a large enough effect; inconclusive = small, poorly fitted or top-dose-only effect, or another doubt; inactive = no such curve, though single readings can be large; an effect the other way counts as inactive or inconclusive. Potency is the fitted concentration of half-maximal effect.

How did COc1ccc(NC(=O)CSc2ccc3c4c(cccc24)C(=O)c2ccccc2-3)cc1 do in these assays?
HT1080-NT tox: inconclusive; KB-3-1 tox: inconclusive; KB-V1 MDR tox: inconclusive; SW480 rereplic: 11.6µM*; MCF10A rereplic: 2.59µM*; HT1080 IDH1KD tx: inconclusive

How did Cc1ccc2c(n1)sc1c(=O)n(-c3cccc(C(F)(F)F)c3)nnc12 do in these assays?
KB-3-1 tox: inactive; KB-V1 MDR tox: inactive

Results for O=S(=O)(c1ccc(F)cc1)N1CCN(CC(O)COCc2ccccc2)CC1 (configuration not stated) ?
HT1080-NT tox: -2.5%; KB-3-1 tox: inactive; KB-V1 MDR tox: 20.6µM*; SW480 rereplic: -1.6%; MCF10A rereplic: -3.0%; HT1080 IDH1KD tx: -2.3%

Results for COc1ccccc1NC(=O)c1sc2nc3n(c(=O)c2c1C)N=C(c1cccc(Br)c1)CS3 ?
KB-3-1 tox: inactive; KB-V1 MDR tox: inactive

Results for N#CC(C(=O)NCCc1ccccc1)c1nc2ccccc2nc1N1CCOCC1 (configuration not stated) ?
HT1080-NT tox: 18.9%; KB-3-1 tox: inactive; KB-V1 MDR tox: inconclusive; SW480 rereplic: -4.3%; MCF10A rereplic: 0.2%; HT1080 IDH1KD tx: 11.0%

How did COc1ccc(-c2cn3c(C)c(C(=O)NCCN4CCOCC4)sc3n2)cc1 do in these assays?
HT1080-NT tox: 1.3%; KB-3-1 tox: inactive; KB-V1 MDR tox: 11.6µM*; SW480 rereplic: -6.6%; MCF10A rereplic: -6.1%; HT1080 IDH1KD tx: 0.3%

Results for CC(=O)NC1=CC(=O)c2nonc2C1=O ?
KB-3-1 tox: 5.17µM*; KB-V1 MDR tox: inactive

How did Cc1ccccc1C(=O)N/N=C/c1ccccn1 do in these assays?
HT1080-NT tox: -21.2%; KB-3-1 tox: inconclusive; KB-V1 MDR tox: 20.6µM*; SW480 rereplic: inconclusive; MCF10A rereplic: 9.3%; HT1080 IDH1KD tx: inconclusive

What do the screens show for `CC(=O)Nc1ccc(C(=O)NNS(=O)(=O)c2ccc(C)cc2)cc1`?
HT1080-NT tox: 22.7%; KB-3-1 tox: inactive; KB-V1 MDR tox: inactive; SW480 rereplic: 4.11µM*; MCF10A rereplic: 0.2%; HT1080 IDH1KD tx: 13.0%

Results for COc1ccc(C(C)=O)cc1 ?
KB-3-1 tox: inactive; KB-V1 MDR tox: inactive

Results for NNC(=O)c1ccc(CSc2cccc3cccnc23)cc1 ?
HT1080-NT tox: -6.0%; KB-3-1 tox: inactive; KB-V1 MDR tox: inactive; SW480 rereplic: -0.8%; MCF10A rereplic: 14.9%; HT1080 IDH1KD tx: -2.0%

What do the screens show for `CCOc1ccc(-c2nc(-c3ccc(OC)cc3)no2)cc1OCC`?
HT1080-NT tox: 8.6%; KB-3-1 tox: inactive; KB-V1 MDR tox: 13µM*; SW480 rereplic: -9.7%; MCF10A rereplic: 2.8%; HT1080 IDH1KD tx: 6.5%

How did Cc1ccc(-n2nnnc2Sc2ccc(S(=O)(=O)NCCN(C)C)cc2[N+](=O)[O-])cc1 do in these assays?
HT1080-NT tox: inconclusive; KB-3-1 tox: inactive; KB-V1 MDR tox: inconclusive; SW480 rereplic: 8.2µM*; MCF10A rereplic: inconclusive; HT1080 IDH1KD tx: 23.1µM*

What do the screens show for `CC(C)=CCc1c2c(c3occ(-c4ccc(O)cc4)c(=O)c3c1O)C=CC(C)(C)O2`?
HT1080-NT tox: inconclusive; KB-3-1 tox: inconclusive; KB-V1 MDR tox: inconclusive; SW480 rereplic: 0.8%; MCF10A rereplic: inconclusive; HT1080 IDH1KD tx: inconclusive

What do the screens show for `CC1Cc2ccccc2N1c1ncnc2nc[nH]c12` (configuration not stated)?
HT1080-NT tox: 1.3%; KB-3-1 tox: 9.2µM*; KB-V1 MDR tox: inactive; SW480 rereplic: -10.9%; MCF10A rereplic: 23.7%; HT1080 IDH1KD tx: 1.7%

Results for O=c1c2ccccc2oc2cc(C#CC3(O)CCCCC3)ccc12 ?
HT1080-NT tox: 31.2%; KB-3-1 tox: inactive; KB-V1 MDR tox: inactive; SW480 rereplic: 2.6%; MCF10A rereplic: 20.6µM*; HT1080 IDH1KD tx: -0.7%

What do the screens show for `CCn1c(N2CCN(S(=O)(=O)c3ccc(OC)cc3)CC2)nc2ccccc21`?
HT1080-NT tox: -29.3%; KB-3-1 tox: inactive; KB-V1 MDR tox: 13µM*; SW480 rereplic: 5.7%; MCF10A rereplic: -2.4%; HT1080 IDH1KD tx: inconclusive

What do the screens show for `Cc1cc(NC(=O)/C=C/c2ccc(Br)cc2)no1`?
HT1080-NT tox: 0.9%; KB-3-1 tox: inactive; KB-V1 MDR tox: inconclusive; SW480 rereplic: 10.3µM*; MCF10A rereplic: 4.4%; HT1080 IDH1KD tx: -8.1%

Results for CCOC(=O)CNC(=S)n1ncnc1N ?
HT1080-NT tox: 13.2%; KB-3-1 tox: inactive; KB-V1 MDR tox: inactive; SW480 rereplic: 5.8µM*; MCF10A rereplic: -7.0%; HT1080 IDH1KD tx: 11.4%

How did CC(=O)c1cccc(NC(=O)C2(C)Cc3c(-c4ccccc4)ccnc3O2)c1 (configuration not stated) do in these assays?
HT1080-NT tox: -0.9%; KB-3-1 tox: inactive; KB-V1 MDR tox: inactive; HT1080 IDH1KD tx: -25.2%

Results for Cc1ccc2nc(SCC(=O)N3CCCC3)nc(=O)n2c1 ?
HT1080-NT tox: 0.7%; KB-3-1 tox: inactive; KB-V1 MDR tox: inconclusive; SW480 rereplic: -4.7%; MCF10A rereplic: 3.7%; HT1080 IDH1KD tx: 4.6%

What do the screens show for `O=C1/C(=C/c2cccnc2)CCC/C1=C\c1cccnc1`?
HT1080-NT tox: inconclusive; KB-3-1 tox: inconclusive; KB-V1 MDR tox: 3.26µM*; SW480 rereplic: 1.3µM*; MCF10A rereplic: 1.16µM*; HT1080 IDH1KD tx: inconclusive

Results for CC(C)c1ccc(CN(Cc2ccco2)c2cnc(S(C)(=O)=O)nc2C(=O)Nc2ccccc2)cc1 ?
KB-3-1 tox: inactive; KB-V1 MDR tox: inactive

How did C[C@H](O)[C@@H]1C(=O)N2CCc3c([nH]c4ccccc34)[C@@H]2C[C@@H]1N(C)C(=O)Nc1ccccc1 do in these assays?
HT1080-NT tox: -10.3%; KB-3-1 tox: inactive; KB-V1 MDR tox: inactive; HT1080 IDH1KD tx: -22.5%

What do the screens show for `COc1ccc(C(CC(=O)Nc2ccc(C)c(C)c2)N2Cc3ccccc3C2=O)cc1OC` (configuration not stated)?
KB-3-1 tox: inactive; KB-V1 MDR tox: inconclusive

How did CC(=O)c1cccc(NC(=O)c2cc(-c3ccncc3)nc3ccccc23)c1 do in these assays?
HT1080-NT tox: -4.9%[9.24 µM]; KB-3-1 tox: inactive; KB-V1 MDR tox: inconclusive; SW480 rereplic: inconclusive; MCF10A rereplic: 0.0%; HT1080 IDH1KD tx: -22.7%

Screening results (PubChem BioAssay)
